Shiga inhibitor: Shiga toxin inhibition; Vero cells, Shiga toxin protein synthesis inhibition reporter; inhibition, % at 38.7 µM; 290,000 compounds, 9.2% hits; in the data active = inhibition mostly above about 28%, no sharp cut-off; inactive = mostly below about 43%; note: 0% is about no effect
Cycloheximide cs: counter-screen for Shiga toxin inhibitors: cycloheximide protein synthesis inhibition; cell reporter, cycloheximide protein synthesis inhibition counterscreen; max response, %; 300,000 compounds, 12% hits; AID 2314; in the data active = max response mostly above about 13%, no sharp cut-off; inactive = mostly below about 14%; note: read at 38.3 µM for the half of the compounds with a filed dose; 0% is about no effect
FMDV antiviral: foot and mouth disease virus antiviral activity; FMDV antiviral cell-based qHTS; Potency, µM (top dose mostly 57.9 µM), for the others: at the highest dose activity change, negative = inhibition, most hits filed as inhibitors; 410,000 compounds, 1.2% hits; calls by dose curve; tested in HEK293T cells; note: read-out not given here; potency is the fitted concentration of half-maximal effect; % is set by controls: 0 for no effect and ±100 for the full control effect; nearly all actives have a fitted effect of over 45% in size
MARV entry inh: Marburg virus entry inhibition | Marburg virus pseudotyped entry inhibition, cell reporter | Potency, µM (doses to about 37.8 µM), for the others: at the top dose activity change, negative = inhibition, hits mostly inhibitors | AID 540276 | 300,000 compounds, 1.8% hits; calls by dose curve; tested in HEK293 cells; note: potency is the fitted concentration of half-maximal effect; % is set by controls: 0 for no effect and ±100 for the full control effect
Lassa entry inh: inhibitors of Lassa virus binding or cell entry; AID 540256; 300,000 compounds, 1.2% hits; Potency, µM (series often up to 37.9 µM), for inactives: top-dose activity change, negative = inhibition, usual class: inhibitors; Lassa virus pseudotype entry inhibition, cell reporter; calls by dose curve; tested in HEK293 cells; note: potency is the fitted concentration of half-maximal effect; % is set by controls: 0 for no effect and ±100 for the full control effect; nearly all actives have a fitted effect of over 50% in size
HCV inhibitor: inhibitors of hepatitis C virus infection | Huh7.5.1 HCVcc-Cre infection, luciferase reporter, 44 h | Potency, µM (doses to about 41.8 µM), for inactives: at the highest dose activity change, negative = inhibition, most hits filed as inhibitors | 340,000 compounds, 3.4% hits | AID 651820; active = well fitted inhibition curve with a large enough effect; inconclusive = small, poorly fitted or top-dose-only effect, or another doubt; inactive = no such curve, though single readings can be large or run the other way; note: potency is the fitted concentration of half-maximal effect; % is set by controls: 0 for no effect and ±100 for the full control effect
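Seed cells (1,000/well) for 4 h; treat with compound and infect with HCVcc-Cre, moi about 0.5. Incubate 44 h, then detect luciferase activity.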
The depositor's hits bear a star; ? = inconclusive; nt = no result given; [ ] = another dose, or the depositor's remark. Rows were chosen to be rich in hits. Some 13% of all compounds tested hit in one or more screens of this group.

SMILES	Shiga inhibitor	Cycloheximide cs	FMDV antiviral	MARV entry inh	Lassa entry inh	HCV inhibitor
CCCCOC(=O)c1ccc(N)cc1	63*	15*	52%	4%	4%	6%
COc1ccc(/C=C/c2nnc(NC(=O)C(C)(C)C)s2)cc1	26	22*	3%	9%[46.1 µM]	7%	-10%
Cc1cc(O)c(Sc2ccc(Cl)cc2)c(=O)[nH]1	nt	nt	50%	3%[46.1 µM]	13%[46.1 µM]	11%
COc1ccc(C(=O)Nc2cc(Cl)ccc2OC(=O)c2ccc(OC)cc2)cc1	89*	65*	nt	?	?	-24%
CN(C(=O)c1coc(=O)c2ccccc12)c1ccccc1Cl	-6	-3	-13%	?	-14%[46.1 µM]	22%
CNc1oc(-c2ccc(OCc3ccccc3)cc2)nc1C#N	38	24*	23%	-21%	7%	?
Cc1cc(=O)[nH]c(SCC(=O)N2CCCCCC2)n1	20	6	46%	8%	8%	5%
CCc1ccc(C(C)NC(=O)/C=C/c2ccc(Br)cc2)cc1 (centres undefined)	-6	9	-13%	-7%	-25%[14.3 µM]	-4%
COc1ccc(CNC(=O)C2CCC(CNS(=O)(=O)c3ccc4c(c3)CCCC(=O)N4)CC2)cc1 (centres undefined)	nt	nt	-15%	nt	22%[46.1 µM]	nt
CC(C)NC(=O)CC(=O)N/N=C/c1cccs1	-9	-3	-6%	-3%[46.1 µM]	1%[46.1 µM]	1%
COC(=O)c1c(NC(=O)CC2NCCNC2=O)sc2c1CCCC2 (centres undefined)	23	10	4%	14%	18%	?
CC[n+]1c(/C=C/C=C2/N(C)c3ccccc3C2(C)C)sc2ccccc21	nt	nt	nt	0.92µM*	1.3µM*	nt
CC(C)(C)C(=O)NC1CCN(S(=O)(=O)c2cccc(C(F)(F)F)c2)CC1	-11	-6	7%	11%	12%	-6%
CCCCCCOC(=O)c1ccccc1N	76	39*	59%	25%	1%	9%
COc1ccc(/C(N)=N/OC(=O)c2cccc([N+](=O)[O-])c2C)cc1	33	-2	4%	24%	10%	?
COc1cc(NC(=O)Nc2cccc3cccnc23)cc(OC)c1OC	26	16*	-17%	nt	nt	?
COC(C/C=C/C(=O)COCc1ccccc1)OC	42*	18*	-4%	nt	nt	56%
O=C(Nc1ccc(Cl)cc1)c1ccc2c(=O)n3c(nc2c1)CCCCC3	41*	54*	0%	nt	nt	?
COC(=O)Cc1ccc2c3ccccc3n(C)c2c1	18	25*	nt	4%	5%	?
CCN(CC)CCNC(=O)/C(=C\c1cccn1C)NC(=O)c1cccs1	-10	-2	-14%	0%	4%	-15%
CCOC(=O)COC(=O)c1ccc(O)cc1	47	15	42%	?	29%	2%
Nc1cc(C(=O)OCC(=O)N2CCOCC2)ccc1Cl	58*	35*	19%	?	12%[46.1 µM]	21%
Cc1cc(C(=O)Nc2ncc(C)s2)c2ccccc2n1	36	7	5%	?	-10%	-10%
COc1ccc(/C=N/NC(=O)c2cccc([N+](=O)[O-])c2)cc1OC	17	1	-4%	8%	4%	2%
c1ccc(N=P(c2nc3ccccc3o2)(N2CCOCC2)N2CCOCC2)cc1	33*	23*	nt	-2%	-11%	0%
SMILES	Shiga inhibitor	Cycloheximide cs	FMDV antiviral	MARV entry inh	Lassa entry inh	HCV inhibitor
Cc1ccc(OCc2nnc(SCc3cc(=O)[nH]c4ccccc34)o2)cc1	-22	-6	?	-8%	-19%	-13%
Cc1nnc(N2CCOCC2)c2ccccc12	-16	-8	-16%	?	8%	22%
COc1ccnc(Oc2cccc(C(F)(F)F)c2)c1C(=O)N/C=N/OCc1ccccc1F	-14	1	?	?	?	11µM*
COCCNC(=O)c1cc(-c2ccccc2OC)on1	131	17*	52%	nt	nt	?
O=C(NCCCCCCNC(=O)OC1CCS(=O)(=O)C1)OC1CCS(=O)(=O)C1 (centres undefined)	8	-4	1%	18%[46.1 µM]	-8%	11%
CCOc1ccc(NC(=O)Cc2ccccc2)cc1	104*	93*	7%	?	-1%	-27%
O=C(CCCCn1c(=O)[nH]c2ccsc2c1=O)N1CCN(c2cccc(C(F)(F)F)c2)CC1	nt	nt	40µM*	?	-17%[46.1 µM]	nt
O=C(Oc1coc(CSc2ncccn2)cc1=O)c1cccs1	22	16*	22%	-10%[46.1 µM]	-5%[46.1 µM]	10%
S=c1[nH]cnc2sc(-c3ccccc3)cc12	77*	31*	0%	10%[46.1 µM]	nt	2%
COCCn1c(C)cc(/C=C(\C#N)C(=O)OC(C)C(=O)Nc2ccc(NC(C)=O)cc2)c1C (centres undefined)	nt	nt	-7%	?	-15%	-12%
Cc1ccc(C)c(C(=O)O/N=C(\N)c2ccc(Br)cc2)c1	31	21	-6%	?	?	?
O=C(COC(=O)CCC1CCCC1)Nc1ccccc1Sc1ccccc1	-8	-2	-4%	-1%[46.1 µM]	5%[46.1 µM]	-9%
Cc1ccc(-c2nc(CS(=O)(=O)CC(=O)NC(C)CCc3ccccc3)c(C)o2)cc1 (centres undefined)	nt	nt	-3%	?	-3%[46.1 µM]	nt
COc1nc(-c2ccccc2)ccc1-c1noc(-c2ccccc2)n1	42	11	42%	?	17%	10%
Nc1cc(N)nc(SCC(=O)N2CCN(S(=O)(=O)c3ccccc3)CC2)n1	0	-3	-10%	nt	nt	17%
CCCCOc1ccc(-c2nc(SCC(N)=O)n[nH]2)cc1	48	34*	62%	3%	?	17%
Cc1ccc(S(=O)(=O)C2(S(=O)(=O)c3ccc(C)cc3)CC2)cc1	-4	-1	?	11µM*	?	2%
CC(CC(=O)NCCc1ccc(F)cc1)c1ccccc1 (centres undefined)	57	25*	53%	nt	nt	1%
COc1ccccc1-c1csc(NC(=O)c2cc(-c3cccs3)nc3ccccc23)n1	-15	-1	-21%	1%	11%	10%
Cc1cc(C)c(NC(=O)C(C)c2cccc(C(=O)c3ccccc3)c2)c(C)c1 (centres undefined)	-21	-2	nt	-23%	-1%	?
COc1ccccc1-c1nc(COc2ccc(Cl)cc2Cl)no1	91*	52*	75%	1%	1%	-25%
CC(=O)Nc1ccc(Oc2nc(-c3ccccn3)nc3ccccc23)cc1	54*	58*	?	?	?	?

Compound activity from PubChem.
